ALOX12 inhib: inhibitors of human 12-lipoxygenase (ALOX12); P18054; purified 12-hLO, xylenol orange hydroperoxide absorbance; Potency, µM (series often up to 57.1 µM), for the others: top-dose activity change, negative = inhibition, usual class: inhibitors; hit rate 0.12% among 150,000; also: nearly all actives have a fitted effect of over 55% in size
Target sequence (P18054 whole entry, looked up): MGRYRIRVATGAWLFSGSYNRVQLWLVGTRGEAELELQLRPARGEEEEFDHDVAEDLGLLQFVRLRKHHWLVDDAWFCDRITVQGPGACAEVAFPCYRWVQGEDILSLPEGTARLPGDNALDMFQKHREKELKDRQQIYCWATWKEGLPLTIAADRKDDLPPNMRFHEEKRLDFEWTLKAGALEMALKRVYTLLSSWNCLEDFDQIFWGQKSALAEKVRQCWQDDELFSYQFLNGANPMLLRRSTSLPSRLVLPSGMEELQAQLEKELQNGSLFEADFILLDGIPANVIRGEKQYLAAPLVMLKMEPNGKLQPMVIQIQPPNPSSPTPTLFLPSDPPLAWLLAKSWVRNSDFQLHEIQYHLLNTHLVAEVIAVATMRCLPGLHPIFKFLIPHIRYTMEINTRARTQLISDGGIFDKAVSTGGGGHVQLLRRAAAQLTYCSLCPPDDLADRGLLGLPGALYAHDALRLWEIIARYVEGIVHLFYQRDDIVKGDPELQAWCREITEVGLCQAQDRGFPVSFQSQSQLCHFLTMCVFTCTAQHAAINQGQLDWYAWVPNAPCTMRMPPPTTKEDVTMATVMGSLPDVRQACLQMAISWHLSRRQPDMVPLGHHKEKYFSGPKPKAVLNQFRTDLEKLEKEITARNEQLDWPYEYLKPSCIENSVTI
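Purified human 12hLO (150 nM), preincubated 15 min with compound, then 40 uM arachidonic acid for 30 min, room temperature, Hepes pH 7.0 with 0.01% Triton X-100. Hydroperoxide detected by ferrous iron/xylenol orange; 573/405 nm absorbance ratio gives reaction progress.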
p53ts 39C tox: cytotoxicity in p53ts cells at nonpermissive temperature | AID 902 | H1299-p53A138V viability at 39C, ATP luminescence, 24 h | hit rate 1.5% among 130,000 | Potency, µM (series often up to 46.1 µM), without a hit: top-dose activity change, negative = cell killing, actives largely listed as cytotoxic; also: nearly all actives have a fitted effect of over 55% in size
HPGD block: HPGD (human) dehydrogenase inhibition; purified HPGD, NADH fluorescence kinetic, PGE2 substrate; hit rate 4.3% among 150,000; P15428; Potency, µM, without a hit: top-dose activity change, negative = inhibition, usual class: inhibitors; active = well fitted inhibition curve with a large enough effect, not every such curve was filed as active; inconclusive = small, poorly fitted or top-dose-only effect, or another doubt; inactive = no such curve, though single readings can be large or run the other way
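NADH formation kinetics: reaction with 30 uM PGE2 and 1 mM NAD+ (final), 20 nM enzyme, Tris-HCl pH 8 with Tween 20, after 15 min compound preincubation at room temperature. Fluorescence change, last versus first of five reads.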
p53ts 32C tox: p53ts cell cytotoxicity, permissive temperature; H1299-p53A138V at 32C, ATP luminescence viability, 24 h; Potency, µM (titrated, usually from 46.1 µM), for inactives: top-dose activity change, negative = cytotoxicity, most hits filed as cytotoxic; hit rate 0.93% among 130,000; AID 924;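 also: 0% = DMSO and -100% = full killing by reference compound; nearly all actives have a fitted effect of over 55% in size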
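H1299-p53 A138V cells (temperature-sensitive p53) exposed 24 h to up to 46 uM compound at 32C, where p53 is wild-type in conformation. Viability read as ATP luminescence and normalised to DMSO and 100 uM tamoxifen. AC50 fitted with the Hill equation.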
The depositor's hits bear a star; ? = inconclusive; . = not tested or not shown; [ ] = dose if it differs, or a comment. Only some compounds are listed: those with a hit (about 4.4% of all), similar ones and a draw of the others. Unless noted, calls follow the shape of the dose curve; as a rule, active = well fitted curve in the direction sought with a large enough effect; inconclusive = small, poorly fitted or top-dose-only effect, or another doubt; inactive = no such curve, though single readings can be large; an effect the other way counts as inactive or inconclusive. Unless noted, % is scaled to controls: 0 for no effect and ±100 for the full control effect; potency is read from the fitted curve at half-maximal effect.

SMILES	ALOX12 inhib	p53ts 39C tox	HPGD block	p53ts 32C tox
CC(C)NC(=O)COc1ncnc2sccc12	0.8%	.	-4.3%	.
C=CCn1c(C)cc(C(=O)COc2ncnc3sccc23)c1C	-10.4%	7.94µM*	-9.8%	?
CC(C)OC(=O)CSc1n[nH]c(-c2cccnc2)n1	3.7%	3.6%	15.8µM*	4.3%
CCCCC/C=C\C/C=C\C/C=C\C/C=C\CCCCCC(=O)NCCc1ccc(O)c(O)c1	?	.	-20.3%	.
COc1ccc(C2C(C#N)=C(N)Oc3cc(C)n(Cc4ccco4)c(=O)c32)cc1 (stereo not drawn)	2.6%	.	3.3%	.
Cc1c2c(nc3c(C(=O)NC4CC4)cnn13)CCCC2	-4.6%	-6.0%	20µM*	-8.7%
CCOC(=O)C1CCCN(C(=O)c2ccc3c(c2)sc2nc(-c4cccc(OC)c4)cn23)C1 (stereo not drawn)	.	?	.	0.8%
CN1CCN(c2ncc3nc(-c4ccc(Cl)cc4)c(=O)n(CCC#N)c3n2)CC1	-23.0%	-4.5%	?	-9.4%
O=c1oc(-c2ccccc2)nc2sc3c(c12)CCCC3	-1.9%	.	?	.
COc1ccc(-c2nc3oc4cc(OC)ccc4c(=O)c3c(=O)n2Cc2ccco2)cc1	-2.0%	13.8%	?	32.1%
c1ccc(-c2cccc(-c3ccccn3)n2)nc1	-0.5%	0.794µM*	-6.7%	?
OC(c1ccccc1)c1nc2ccccc2s1 (stereo not drawn)	-6.9%	3.8%	15.8µM*	3.3%
COc1ccc(C(=O)NC(=S)NCC2CCCO2)cc1 (stereo not drawn)	-8.5%	.	1.0%	.
Cc1cccc(CSc2ncc(Cl)c(C(=O)Nc3nnc(C)s3)n2)c1	.	-16.1%	.	1.5%
COc1ccccc1NC(=O)C1=C(C)Nc2nc(SCc3ccccc3Cl)nn2C1c1cccnc1 (stereo not drawn)	.	10µM*	.	-14.1%
CCN(CC)C(=O)c1ccc2nc(-c3ccccc3)c(-c3ccccc3)nc2c1	-2.1%	.	?	.
O=C(CC(c1ccccc1)c1cc(Br)ccc1O)NCc1ccco1 (stereo not drawn)	-10.7%	16.8%	7.08µM*	8.3%
O=C1/C(=C/Nc2ccc3c(c2)OCO3)CCc2ccccc21	-25.5%	6.31µM*	25.1µM*	3.98µM*
NS(=O)(=O)c1ccc(NC(=S)NC(=O)c2ccco2)cc1	0.0%	.	-21.0%	.
Cc1ccc(NC(=O)CSc2nc3c(oc4ccccc43)c(=O)n2Cc2ccco2)cc1F	.	10.9%	.	-3.6%
CCCCCCCC/C=C\CCCCCCCC(=O)NCCc1ccc(O)c(O)c1	-8.7%[0.00818 µM]	12.6µM*	?	?
Cc1cccc(CSCCNC(=O)CCSc2ccccc2)c1	-6.1%	.	28.2µM*	.
COc1ccc(Oc2c(C=O)c3ccccc3n2C)cc1	-3.0%	.	31.6µM*	.
O=C(NCC1CCCO1)c1ccc(C(=O)NCC2CCCO2)cc1 (stereo not drawn)	1.5%	-3.7%	-10.3%	0.2%
Cc1ccc2cc3cc(C(=O)N4CCN(c5cccc(C(F)(F)F)c5)CC4)sc3nc2c1	.	4.6%	.	-3.5%
SMILES	ALOX12 inhib	p53ts 39C tox	HPGD block	p53ts 32C tox
CCOC(=O)c1c(-c2ccc(C)cc2)csc1NC(=O)c1cc(=O)c2cc(C)c(C)cc2o1	.	-13.3%	.	3.5%
Cc1nonc1C(=O)N/N=C/c1ccc(O)c(O)c1	-1.8%	.	31.6µM*	.
Clc1ccccc1-c1nc(-c2cccnc2)no1	-6.5%	12.6µM*	-15.6%	10µM*
Cc1conc1NC(c1cccs1)c1ccc2cccnc2c1O (stereo not drawn)	?	?	-23.6%	12.6µM*
Cc1cccn2c(=O)cc(CSc3nnc(NC(=O)C(C)C)s3)nc12	.	-9.6%	.	-8.4%
COc1ccc(C(=O)Nc2cc(C(=O)c3ccccc3)c(C)oc2=O)cc1	?	.	-11.0%	.
CC(Sc1nc(-c2ccccc2)cc(C(F)(F)F)n1)C(=O)Nc1sc2c(c1C#N)CCC2 (stereo not drawn)	-13.0%	.	-22.2%	.
COc1ccc(Nc2nnc(-c3ccc(C)c(S(N)(=O)=O)c3)c3ccccc23)cc1	.	35.3%	.	48.7%
O=C(CCSc1ccccc1)NCCSCc1ccccc1	-6.9%	.	14.1µM*	.
COc1ccc(OC)c2sc(N3CCN(c4ccccc4)CC3)nc12	.	-28.1%	.	-23.7%
O=C(Cc1cc(=O)[nH][nH]1)N/N=C/c1c(Cl)cccc1Cl	-7.8%	.	14.1µM*	.
CC(C)(C)C(=O)Nc1nnc2n1CCS2	.	?	.	-1.0%
NC(=O)c1cc(N2C(=O)C=CC2=O)ccc1Cl	-18.1%	.	7.94µM*	.
O=C(NCCc1csc(-c2ccc(C(F)(F)F)cc2)n1)C(=O)Nc1cc(F)ccc1F	.	-14.5%	.	0.9%
CCSc1ncc(Cl)c(C(=O)Nc2nc3ccc(OC)cc3s2)n1	.	9.1%	.	-0.2%
O=C(CC(c1ccccc1)c1ccccc1O)NCc1ccco1 (stereo not drawn)	-6.3%	.	15.8µM*	.
COc1cc(C(=S)N(C)C)ccc1O	0.1%	6.2%	17.8µM*	1.8%
C=Cc1ccc(Cn2c(C(=O)O)c(CNCc3cc(OC)ccc3OC)c3ccc(C)cc32)cc1	.	12.6µM*	.	?
CCN(CC)CCNC(=O)c1ccc2c(=O)n3nc(Nc4ccccc4OC)sc3nc2c1	.	?	.	-27.6%
O=C(CN1CCCCCCC1)N/N=C/c1ccccc1F	-6.2%	.	31.6µM*	.
O=c1cc(CSc2nnc(-c3ccco3)o2)c2ccccc2[nH]1	0.5%	1.9%	20µM*	5.9%
O=[N+]([O-])c1cc(S(=O)(=O)Nc2cccc(C(F)(F)F)c2)ccc1-n1nnc2ccccc21	-11.1%	.	31.6µM*	.
COc1cccc(Nc2ncc3nc(-c4ccc(F)cc4)c(=O)n(C[C@H]4CCCO4)c3n2)c1	3.1%	-2.1%	-9.5%	-12.2%
Cc1cc(-c2n[nH]c(=S)n2/N=C/c2cccc([N+](=O)[O-])c2)n[nH]1	0.8%	.	?	.

High-throughput results as filed in PubChem BioAssay.
